Screens from PubChem.
PI5P4Ka inh – blocks human PI5P4K alpha kinase activity; 330,000 tested, 1.2% active; AID 652105; PI5P4Kalpha enzyme, ADP-Glo luminescence, 60 min; stronger effect = lower value; max response, %; active means max response of -50% or lower; inconclusive means between -30% and -50%; inactive means -30% or higher; further: value at the top dose of about 77 µM; on the % scale 0 is the no-effect control and ±100 the full control effect
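ADP-Glo luminescence end-point after a 60 min room-temperature kinase reaction. PI5P4Kalpha and substrate in HEPES pH 7.4 buffer with EGTA, 0.1% CHAPS and 5% DMSO; ATP at 5 microM final.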
KAT2A inh – GCN5L2 (KAT2A) acetyltransferase inhibition; GCN5L2 HAT assay, ThioGlo1 CoA-SH fluorescence; Potency, µM (doses to about 58.9 µM), for the others: at the top dose activity change, negative = inhibition, usual class: inhibitors; 390,000 tested, 0.21% active; further: potency means the concentration at half of the fitted maximal effect; on the % scale 0 is the no-effect control and ±100 the full control effect
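Preincubate 20nM GCN5L2 with compound 15 min, RT → add 50uM ThioGlo1 + 75uM H3(1-25) + 70uM acetyl-CoA → read fluorescence 0 and 20 min. Primary qHTS; fluorescent artifacts likely.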
PLK1 PBD inh – blocks phosphopeptide binding to human PLK1 polo-box domain; 360,000 tested, 2.8% active; Potency, µM, inactives show max response, negative = inhibition, actives largely listed as inhibitors; Plk1 PBD binding of FITC phosphopeptide, fluorescence polarization; P53350; AID 720504; further: potency means the concentration at half of the fitted maximal effect; series mostly up to about 57 µM; on the % scale 0 is the no-effect control and ±100 the full control effect; nearly all actives have a fitted effect of over 65% in size
Target sequence (P53350 whole entry, looked up, the tested form may be a part): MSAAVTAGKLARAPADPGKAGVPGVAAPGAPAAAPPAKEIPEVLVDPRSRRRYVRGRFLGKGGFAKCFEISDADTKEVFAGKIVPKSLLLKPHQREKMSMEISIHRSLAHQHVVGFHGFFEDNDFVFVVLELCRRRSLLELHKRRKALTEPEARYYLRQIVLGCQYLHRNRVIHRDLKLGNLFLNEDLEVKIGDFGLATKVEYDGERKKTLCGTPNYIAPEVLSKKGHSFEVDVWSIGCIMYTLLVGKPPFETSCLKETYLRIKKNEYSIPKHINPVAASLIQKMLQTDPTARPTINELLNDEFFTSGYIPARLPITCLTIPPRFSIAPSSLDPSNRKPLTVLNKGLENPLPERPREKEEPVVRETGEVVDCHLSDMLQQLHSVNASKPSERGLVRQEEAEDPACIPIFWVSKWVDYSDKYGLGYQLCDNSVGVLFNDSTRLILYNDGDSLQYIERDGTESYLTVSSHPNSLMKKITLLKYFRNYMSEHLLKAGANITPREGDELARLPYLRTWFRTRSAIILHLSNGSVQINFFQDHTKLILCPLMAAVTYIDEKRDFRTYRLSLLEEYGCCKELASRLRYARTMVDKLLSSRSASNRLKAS
BAZ2B block – inhibitors of human BAZ2B bromodomain; 360,000 tested, 4.4% active; Potency, µM (series often up to 114 µM), for inactives: at the highest dose activity change, negative = inhibition, hits mostly inhibitors; AlphaScreen BAZ2B-H3K14Ac peptide displacement; further: potency means the concentration at half of the fitted maximal effect; on the % scale 0 is the no-effect control and ±100 the full control effect; nearly all actives have a fitted effect of over 60% in size
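In this displacement format the biotinylated H3(5-23) peptide acetylated at Lys14 serves as ligand at 50 nM, with BAZ2B at 50 nM in PBS pH 7.4 containing 0.01% Tween-20. Donor and acceptor beads are 10 ug/mL final.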
JMJD2A Tudor inh – JMJD2A Tudor domain (human) inhibition. AlphaScreen JMJD2A-Tudor / H3K4me3 peptide binding. Potency, µM (top dose mostly 114 µM), for the others: at the top dose activity change, negative = inhibition, actives largely listed as inhibitors. O75164. AID 504339. 390,000 tested, 4.4% active; further: potency means the concentration at half of the fitted maximal effect; on the % scale 0 is the no-effect control and ±100 the full control effect; nearly all actives have a fitted effect of over 50% in size
HP1b binding inh – inhibitors of HP1-beta chromodomain binding to methylated histone tails; P83916; AlphaScreen HP1-beta / biotin-H3K9me3 peptide binding; Potency, µM (highest dose often 114 µM), for inactives: at the highest dose activity change, negative = inhibition, usual class: inhibitors; 390,000 tested, 0.56% active; further: potency means the concentration at half of the fitted maximal effect; nearly all actives have a fitted effect of over 70% in size
Target sequence (P83916 whole entry, looked up): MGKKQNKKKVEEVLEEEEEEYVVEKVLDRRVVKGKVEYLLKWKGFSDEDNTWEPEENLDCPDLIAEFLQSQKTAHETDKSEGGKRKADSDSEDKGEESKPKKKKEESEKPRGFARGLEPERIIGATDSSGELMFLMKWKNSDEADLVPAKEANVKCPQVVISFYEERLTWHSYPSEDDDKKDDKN
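Compound inhibition of the preformed complex between 50 nM HP1-beta and 50 nM biotinylated H3K9me3 peptide was read by AlphaScreen. Buffer was PBS pH 7.4 with 0.01% Tween-20. Incubations ran 30 min at room temperature, with 10 ug/mL donor/acceptor beads.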
Starred values were filed as active, the others as inactive; i = inactive; ? = inconclusive; · = no result given; [ ] = dose if it differs, or a comment. Only some compounds are listed: those with a hit (about 7% of all), similar ones and a draw of the others. Unless noted, the call rests on the fitted dose curve; in most records, active means well fitted curve in the direction sought with a large enough effect; inconclusive means small, poorly fitted or top-dose-only effect, or another doubt; inactive means no such curve, though single readings can be large; an effect the other way counts as inactive or inconclusive.

SMILES | PI5P4Ka inh | KAT2A inh | PLK1 PBD inh | BAZ2B block | JMJD2A Tudor inh | HP1b binding inh
CC(=C/c1ccco1)/C=N/NC(=O)Cc1cccn1C | -17.5 | -4.5% | -12.3% | 44.7µM* | -14.9%[57.1 µM] | -3.5%
OCC[C@@H]1C[C@H](O)[C@@H](O)[C@@]2(CCCc3ccccc3O2)O1 | 0.3 | -2.2% | -11.8% | -18.2% | -20.7% | 44.8%
N#Cc1cccc(NC(=O)Cn2cnc(S(=O)(=O)N3CCOCC3)c2)c1 | -16.3 | -3.9% | 9.47µM* | -28.2% | ? | -12.5%
O=C(CCCN1C(=O)c2cccnc2C1=O)Nc1ccc(F)cc1Cl | -2.3 | -2.0% | -0.3% | -14.3% | -11.9% | 21.2%
Cc1ccccc1CSc1nnc(-c2ccccn2)n1C | 1.1 | -2.4% | -2.2% | 79.4µM* | -4.8% | 31.6%
O=[N+]([O-])/C(C(Cl)=C(Cl)Cl)=C(/Sc1ccccc1)N1CCCCC1 | 6.4 | -3.9% | -20.7% | 35.5µM* | ? | -35.7%
C=C1CCN(c2ccc(C(=O)NCc3ccccc3)cc2[N+](=O)[O-])CC1 | -10.3 | -4.8% | 2.6% | ? | ? | -5.7%
Cc1cc(C(=O)N/N=C/c2ccco2)c2ccccc2n1 | -2.2 | -0.7% | -4.8% | 6.3% | -6.6% | 27.0%
O=c1[nH]c(=S)[nH]nc1Cc1ccc(Cl)c(Cl)c1 | -75.8* | -2.9% | -20.0% | 16.2% | -9.1% | 30.8%
Cc1cccc(N2CC(C(=O)NCC3COc4ccccc4O3)CC2=O)c1C (stereo unspecified) | -3.3 | -4.0% | 0.2% | -4.7% | 5.7% | 36.1%
Cc1cc(N/N=C/c2ccc(O)cc2O)c2ccccc2n1 | 7.4 | -4.3% | 1.6% | -25.7% | -7.8% | 82.6%
Cc1ccc(-c2nnn(CC(=O)Nc3nnc(C(C)C)s3)n2)cc1 | -6.2 | 0.3% | 26.7µM* | 0.3% | 56.2µM* | 0.3%
CCN(CC)c1ccc(C=C2SC(=S)NC2=O)cc1 | ? | · | 50.1% | · | ? | ?
O=C(C[C@H]1C[C@@H]2c3cc(NC(=O)Nc4ccccc4F)ccc3O[C@@H]2[C@H](CO)O1)NCc1ccccn1 | -8.2 | · | -10.6% | · | · | ·
COc1cc(C(O)c2nc(-c3cccc4cccnc34)cs2)ccc1F (stereo unspecified) | 12.0 | · | 5.7% | · | · | ·
CCOc1c(Br)cc(CNc2ccc(N3CCN(C(C)=O)CC3)cc2)cc1OC | 0.6 | 2.9% | -18.2% | 39.8µM* | 50.1µM* | -22.5%
Cc1ccc(NC(=O)C2(C)CCN2C(=O)Cc2ccc(C(C)(C)C)cc2)cc1C (stereo unspecified) | 21.9 | · | -9.2% | · | · | ·
CCOC(=O)COc1ccccc1/C=C\[N+](=O)[O-] | -8.0 | 6.8% | 7.52µM* | -29.6% | -14.9% | 24.7%
Cc1cc(Cn2nc(C(=O)NCc3cccs3)cc2-c2ccccc2)on1 | -0.7 | -0.6% | 0.5% | -3.2% | -3.5% | 49.1%
COc1cc(/C=C(\C#N)C(=O)Nc2ccc3c(c2)OCCO3)ccc1O | -55.8* | -4.3% | 16.2% | -22.8% | -35.1% | 3.8%
O=C(CSc1ccc2c(c1)OCCO2)Nc1ncccc1O | -6.0 | -2.3% | -24.0% | ? | 50.1µM* | 36.6%
CCN1CC2([N+](=O)[O-])C=CC(=O)C([N+](=O)[O-])(C1)C2CC(=O)c1ccccc1 (stereo unspecified) | -52.9* | 1.3% | ? | ? | ? | -6.0%
Cc1nn(-c2ccccc2)c(N)c1N=Nc1ccccc1 | -1.5 | -9.9% | 2.6% | 31.6µM* | 56.2µM* | ?
O=C1CCCC2=C1C(c1ccc(O)c(O)c1)Nc1ccc3ccccc3c12 (stereo unspecified) | ? | · | -15.4% | · | 28.2µM* | ?
CC1Sc2ccc(C#N)cc2N(Cc2cccc(C(F)(F)F)c2)C1=O (stereo unspecified) | 8.6 | · | -5.9% | · | · | ·
SMILES | PI5P4Ka inh | KAT2A inh | PLK1 PBD inh | BAZ2B block | JMJD2A Tudor inh | HP1b binding inh
Cc1c(-c2ccccn2)c(=O)[nH]n1-c1ccc(F)cc1 | -0.2 | -1.2% | 2.3% | 50.1µM* | ? | 28.5%
O=C(Cc1sc(Nc2ccccc2)nc1-c1ccccc1)NCc1ccccn1 | -6.0 | -4.2% | -18.2% | -37.8% | ? | -16.7%
O=c1cc(CSc2nnnn2-c2ccccc2)[nH]c2[nH]n(-c3ccccc3)c(=O)c12 | ? | -5.0% | -6.1% | ? | 89.1µM* | -15.6%
O=C(NCc1ccccc1F)C12CC3CC(CC(C3)C1)C2 | 0.7 | · | -15.9% | · | -12.7% | 15.2%
CSc1ccc(C(=S)N2CCN(C)CC2)cc1 | · | -1.7% | 29.9µM* | 3.8% | -18.0% | -15.0%
COCCN(C(=O)COC(=O)Cc1ccc(Cl)cc1)c1c(N)n(Cc2ccccc2)c(=O)[nH]c1=O | -2.9 | · | 2.9% | · | · | ·
CCc1ccc(N(CC)C(=O)c2sc3nc4n(c(=O)c3c2C)CCCC4)cc1 | · | -5.7% | · | 25.1µM* | 79.4µM* | 24.8%
Cn1c(CSCc2ccc(Cl)cc2)n[nH]c1=S | 0.7 | -2.4% | -21.6% | -21.7% | ? | 5.7%
Cc1csc2c(=O)sc(NC(=O)c3ccco3)nc12 | -4.7 | -1.9% | -25.7% | -1.0% | -5.7% | 16.2%
CC(C)CNc1ncnc2c1ncn2[C@H]1CN(CCc2ccccc2)C[C@@H](CO)O1 | 6.8 | · | -3.8% | · | · | ·
COc1ccccc1C(=O)Nc1ncc2c(n1)CC(c1ccco1)CC2=O (stereo unspecified) | · | -13.0% | -4.2% | 50.1µM* | -30.4% | 8.0%
Cc1ccc(NC(=O)CN2C(=O)CCc3cc(S(=O)(=O)N4CCCCC4)ccc32)cc1N(C)C | · | 9.4% | · | ? | ? | 0.7%
CCn1c(C)nc2cc(C(=O)N/N=C/c3cccc(O)c3O)ccc21 | -1.0 | -7.2% | 0.5% | 79.4µM* | 79.4µM* | 31.1%
Cc1cc(/C=C2/SC(=S)N(c3cccc(C(F)(F)F)c3)C2=O)c(C)n1-c1cccnc1 | 1.4 | · | -24.2% | · | ? | ?
CC(C)(NO)/C(=N/O)c1cccs1 | 0.8 | 2.5% | -4.1% | 44.7µM* | 10µM* | -25.8%
Cc1ccc(S(=O)(=O)Nc2ccc(N3CCOCC3)cc2)cc1 | · | -4.8% | -0.6% | 56.2µM* | -17.2% | 16.6%
CCOc1cccc(OCCCCn2ccnc2)c1 | -4.8 | 1.0% | -6.1% | 50.1µM* | 6.31µM* | ?
Cc1nn(C2CCS(=O)(=O)C2)c(Cl)c1/C=C/C(=O)OCC(=O)Nc1ccc2c(c1)OCO2 (stereo unspecified) | -4.6 | -14.6% | 5.0% | -38.7% | -2.8% | 17.1%
CCn1c2ccccc2c2cc(CN3CCN(Cc4ccccc4Cl)CC3)ccc21 | · | 0.9% | · | 50.1µM* | 7.08µM* | ?
